Shiga toxin inh – inhibitors of Shiga toxin in Vero cells | Vero cells, Shiga toxin protein synthesis inhibition reporter | inhibition, % at 38.7 µM | hit rate 9.2% among 290,000; in the data active = inhibition mostly above about 28%, no sharp cut-off; inactive = mostly below about 43%; also: 0% is about no effect
HCV inhibitor – HCV inhibition. Huh7.5.1 HCVcc-Cre infection, luciferase reporter, 44 h. Potency, µM (top dose mostly 41.8 µM), without a hit: top-dose activity change, negative = inhibition, most hits filed as inhibitors. hit rate 3.4% among 340,000. AID 651820; also: potency is read from the fitted curve at half-maximal effect; % is scaled to controls: 0 for no effect and ±100 for the full control effect
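Luciferase read-out (15 sec integration) after a 15 min room-temperature substrate step quantifies HCVcc-Cre infection. Cells, 1,000 per well, had compound added 4 h post-plating, then virus at ~0.5 moi, and were cultured 44 h.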
HCMV antiviral – human cytomegalovirus inhibition | hit rate 4.5% among 410,000 | activity change, negative = inhibition, % at 57.5 µM | HFF cells, HCMV-luciferase reporter, 72 h; hits give low values; in the data active = activity change below about -60%; inconclusive = no clear call, values can overlap the other calls; inactive = above about -39%; also: % is scaled to controls: 0 for no effect and ±100 for the full control effect
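Two compound doses tested in HFFs infected with HCMV-luciferase, MOI 1 PFU/cell, 72 h at 37C. Lysate luminescence read with OneGlo; data normalized against buffer-only and 10uM Salinomycin inhibitor controls.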
Cycloheximide cs – affects cycloheximide protein synthesis inhibition readout, counter-screen | cell reporter, cycloheximide protein synthesis inhibition counterscreen | max response, % | hit rate 12% among 300,000; in the data active = max response mostly above about 13%, no sharp cut-off; inactive = mostly below about 14%; also: read at 38.3 µM for the half of the compounds with a filed dose; 0% is about no effect
Pf growth 96h – P. falciparum growth inhibition at 96 hours; hit rate 6.9% among 320,000; P. falciparum luciferase reporter growth, 96 h; Potency, µM (highest dose often 28.7 µM), for inactives: top-dose activity change, negative = inhibition, usual class: inhibitors; also: potency is read from the fitted curve at half-maximal effect; % is scaled to controls: 0 for no effect and ±100 for the full control effect
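Readout is luminescence from an integrated firefly luciferase in P. falciparum. Red cells, 2% hematocrit and 0.05% parasitemia final, were cultured with compound through two parasite generations (96 hours) at 37 C, 5% CO2.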
Pf growth 48h – P. falciparum growth inhibition at 48 hours (one generation). P. falciparum luciferase growth in erythrocytes, 48 h. Potency, µM (doses to about 28.7 µM), without a hit: top-dose activity change, negative = inhibition, most hits filed as inhibitors. hit rate 5.9% among 310,000. AID 504832; also: potency is read from the fitted curve at half-maximal effect; % is scaled to controls: 0 for no effect and ±100 for the full control effect
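Compounds are pin-transferred into medium, infected erythrocytes (2% hematocrit, 0.1% parasitemia final) are added, and plates sit one parasite generation at 37 C in 5% CO2. Detection reagent is then added and luminescence measured.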
* = called active by the depositor; ? = inconclusive; nt = no result shown; ! = a repeat was not active; [ ] = remark or other dose. Most compounds without a hit are left out; they make up all but 21% or so of the library. Unless noted, calls follow the shape of the dose curve; as a rule, active = well fitted inhibition curve with a large enough effect; inconclusive = small, poorly fitted or top-dose-only effect, or another doubt; inactive = no such curve, though single readings can be large or run the other way.

SMILES	Shiga toxin inh	HCV inhibitor	HCMV antiviral	Cycloheximide cs	Pf growth 96h	Pf growth 48h
c1cnc(SCCOc2cccc3ccccc23)nc1	78.6*	?	-14.2	51.9*	45.8%	nt
CCC(=O)NC(=S)Nc1ccc(NC(=O)c2ccc(C)c([N+](=O)[O-])c2)cc1	-7.8	?	-5.9	-1.8	-6.9%	-22.4%
CN(C)CCNC(=O)c1ccc2c(c1)NC(=O)c1ccccc1S2	-14.5	8.91µM*	-11.4	3.0	?	11.7µM*
COc1cccc(S(=O)(=O)NCc2ccc(C(=O)Nc3cccc(Cl)c3)cc2)c1	-9.8	10µM*	-11.9	-2.7	9.28µM*	nt
O=c1nc(-c2ccccc2)c2cc(Br)ccc2[nH]1	-22.7	-7.9%	-9.6	-2.1	26.5%	2.5%
Cc1ccc(-c2nnc(NC(=O)c3ccco3)s2)cc1	96.5*	5.5%	55.3	27.9*	?	65.5%
COc1ccc(CCN2C(=O)CS/C2=N/NC(=O)c2ccccc2F)cc1OC	0.5	9.6%	5.5	4.2	-35.0%	6.2%
COc1ccc2c(=O)c3c(=O)n(Cc4ccco4)c(C4CCCCC4)nc3oc2c1	20.2	nt	nt	-4.3	?	?
CC(C)NC(=O)N(C)C[C@H]1OCCCC[C@H](C)Oc2ccc(NS(=O)(=O)c3ccccc3)cc2C(=O)N([C@H](C)CO)C[C@H]1C	nt	nt	4.2	nt	nt	nt
C/C(CCN1CCc2nc(-c3ccccc3)c(-c3ccccc3)cc2C1)=N\OC[C@@H](C)[C@H](OCc1ccccc1)C(C)C	-13.0	5.0%[8.37 µM]	nt	-2.3	9.28µM*	?
COc1ccc(C)cc1N(C(=O)c1ccccc1F)c1nc2ccccc2s1	-8.4	?	0.8	-3.2	16.5µM*	9.28µM*
CSc1nsc(SC)c1NC(=O)OCc1ccccc1	45.4	-15.3%	40.5	22.4*	?	5.5%
O=c1c2oc3ccccc3c2n(Cc2ccccc2Cl)c(=O)n1Cc1ccco1	nt	nt	-2.3	nt	nt	nt
CC(=O)Oc1ccc(OC(C)=O)c(SCCCCCCl)c1	57.6	11.2µM*	-72.4*	18.5	9.9%	?
C=CCN(C(=O)CNC(=O)c1cccs1)C(C(=O)NC(C)(C)C)c1ccccc1 (stereo not drawn)	-12.3	12.8%	-33.4	5.3	?	-9.8%
O=C(CSc1nccn1C1CCCC1)Nc1ccc(C(F)(F)F)cc1	nt	nt	-62.6*	nt	nt	nt
O=C(CCC(=O)Nc1ccccc1)NNC(=O)c1cccs1	-11.6	27.7%	11.9	10.4	47.0%	8.0%
CCC1(c2ccccc2)NC(=O)N(CC(=O)NC2CCCCCC2)C1=O (stereo not drawn)	nt	-11.3%	-17.6	nt	nt	nt
COc1ccc(Nc2oc(-c3ccc(COc4ccc(OC)cc4)o3)nc2C#N)cc1	nt	nt	-31.2	nt	nt	nt
Cn1c(=O)cc(OCC(=O)NCCCN2CCN(c3cccc(Cl)c3)CC2)c2ccccc21	-17.4	?	17.5	-4.1	11.7µM*	?
O=C(/C=C/c1cccs1)NC1CCS(=O)(=O)C1 (stereo not drawn)	-9.6	20.4%	4.6	-1.7	26.6%	18.2%
COCCCNc1nc2c(S(=O)(=O)c3ccccc3)nnn2c2ccc(Cl)cc12	nt	nt	-11.7	nt	nt	nt
CC(C)CN=CC1=C(O)c2ccccc2C1=O	71.9*	25.4%	60.2	36.6*	271.7%	219.6%
COc1cc(N=Nc2ccc(C(=O)N(C)C)cc2)c(C)cc1N	nt	?	72.4	nt	nt	nt
Cc1ccc(Cl)cc1N1CCN(C(=O)c2cc3c(=O)[nH]c4ccccc4c3n2C)CC1	14.2	8.91µM*!	-94.9*	-2.4	9.28µM*	?
SMILES	Shiga toxin inh	HCV inhibitor	HCMV antiviral	Cycloheximide cs	Pf growth 96h	Pf growth 48h
COc1ccc(-c2cc3nc(C)c(CCC(=O)NC4CCCCC4)c(C)n3n2)c(OC)c1	nt	nt	14.0	nt	nt	nt
Cc1ccc(C(=O)N2CCN(c3ccc([N+](=O)[O-])c(NCc4ccco4)c3)CC2)cc1	-10.3	?	-36.9	2.0	4.65µM*	?
CCN(CC)CCNC(=O)c1ccc(NC(=O)c2ccc(COc3ccccc3)cc2)cc1	-7.4	11.2µM*	?	29.0*	?	30.2%
N#Cc1cnc(Oc2ccc(Cl)cc2)nc1N	26.8	-0.2%	29.1	18.9*	33.3%	40.7%
O=C(Nc1nnc(SCCC2OCCO2)s1)C1CC(=O)N(c2ccc(F)cc2)C1 (stereo not drawn)	-2.5	16.2%	-20.5	4.3	10.4µM*	?
COn1c(C)c(C)c2c3nonc3ccc21	-4.3	?	-64.6*	0.6	0.0%	-25.1%
COc1ccc(-c2c(C)c3ccc(O)c(CN4CCC(C)CC4)c3oc2=O)cc1OC	nt	nt	6.2	nt	nt	nt
CCCOc1ccccc1C(=O)Nc1nc2c(s1)CCCC2	nt	nt	-63.7*	nt	nt	nt
CCOCCOC(=O)c1ccc(NC(=O)C2COc3ccccc3O2)cc1 (stereo not drawn)	37.9	0.1%	29.0	22.4*	?	18.8%
CC(C)(C)c1cc(CCC(=O)NCCc2ccccn2)cc(C(C)(C)C)c1O	18.2	?	-38.5	11.9	11.7µM*	?
CCN(CC)CCC(=O)N1C/C(=C/c2ccccc2)C(=O)/C(=C\c2ccccc2)C1	nt	?	-99.9*	nt	nt	nt
C1CSC2(N1)C1CC3CC(C1)CC2C3 (stereo not drawn)	-10.5	-5.8%	28.9	-2.9	-4.5%	34.5%
CN(C)c1ccc2c(c1)OC(N)=C(C#N)C2c1cccc(F)c1 (stereo not drawn)	-5.2	?	nt	-3.7	?	13.1µM*
COc1ccc(C(=O)N(C)c2ccccc2C(=O)NCCc2ccccc2)cc1	-4.6	?	-97.3*	1.6	?	-14.2%
CC(C)NS(=O)(=O)c1ccc(NC(=O)C(C)OC(=O)CCC(=O)c2cccs2)cc1 (stereo not drawn)	nt	13.2%	-15.4	nt	-2.0%	3.5%
CN1c2ccccc2C2(C)CCCC3=Cc4cc([N+](=O)[O-])cc([N+](=O)[O-])c4OC312 (stereo not drawn)	-8.3	1.8%	-60.2*	0.9	?	5.86µM*
c1ccc(CCn2nnnc2CN2CCc3ccccc32)cc1	-5.2	-12.6%	-14.9	8.8	7.7%	?
O=c1oc2c(-c3ccc([N+](=O)[O-])cc3)cc(O)cc2s1	6.2	2.1%	-39.9	14.8*	?	?
Cc1cccc(NS(=O)(=O)c2ccc(-n3cccn3)cc2)c1C	-2.9	?	?	-1.5	22.1%	-13.9%
CCOC(=O)c1ccccc1N/C=C/C(=O)c1cccs1	155.9*	?	53.8	74.1*	-10.3%	30.8%
CCOC(=O)CNS(=O)(=O)c1cc(-c2nnc(Nc3cccc(O)c3)c3ccccc23)ccc1C	nt	nt	12.4	nt	nt	nt
CC(=O)c1cccc(NC(=O)c2ccc([N+](=O)[O-])o2)c1	nt	?	-86.5*	nt	nt	nt
Cn1cccc1C(C(=O)NC1CCCCC1)N(C(=O)Cc1cccs1)c1ccc2c(c1)OCO2 (stereo not drawn)	15.3	18.3%	-0.9	-2.8	?	?

High-throughput results (PubChem)
